About 83,000 compounds went through this panel and 20% of them were active in at least one assay; those are over-represented in the sample as a whole.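 Negative percent growth values reflect cell death: -40 means 40% of the cells present at the start died, and -100 means all died.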 Active and inactive are the calls of the source.

The test system of the assay is ACHN renal. As to the kind of experiment: NCI-60 one-dose screen, 48 h (100 = growth as untreated, 0 = no growth, -100 = all killed). The following applies: 10 µM. The procedure:
Growth inhibition of the ACHN human tumor cell line is measured as a screen for anti-cancer activity. Cells are grown in 96 well plates and exposed to the test compound for 48 hours. Compounds are tested at a single concentration, which is 10^-5 M for most compounds. The reported endpoint is percent growth (GI% or GIPRCNT), where numbers from 0 - 100% represent growth inhibition, and numbers from -100% - 0 represent cell death. For example, a value of 40 represents 60% growth inhibition. A value of 0 means no net growth occurred over the course of the experiment. A value of -40 indicates 40% of cells at the beginning of the experiment died by the end of the experiment. A value of -100 means all cells are dead at the end of the experiment.
NCI-60 Human Tumor Cell Lines Screen was performed using the standard one-dose NCI protocol, which is described in more detail at https://dtp.cancer.gov/discovery_development/nci-60/default.htm.
Compounds with GIPRCNT values below 10 were considered active. Activity score was based on GIPRCNT using the following formula: […]
Score is 0 for GIPRCNT values of 100 or above, 50 for GIPRCNT values of 0, and 100 for GIPRCNT values of -100.
On to `O=C(CN1CCN(c2ncnc3c2cnn3-c2ccccc2)CC1)Nc1ccc(Br)cc1`, for which the growth is -88.1% (active).

`Fc1ccc(-c2csc(Nc3cccc(Nc4nc(-c5ccc(F)cc5)cs4)c3)n2)cc1`: the growth was 51.8% (inactive). For `COc1ccc(C(=O)COc2ccc(NC(=O)Nc3ccccc3)cc2)cc1`, the growth is 98% (inactive). With `CC1[C@H]2[C@H](C[C@H]3[C@@H]4CC=C5c6sc(Nc7cccc(Cl)n7)nc6CC[C@]5(C)[C@H]4CC[C@@]32C)O[C@]12CC[C@@H](C)CO2` (stereo not given in full) the figure was 96.4% (inactive); with `Cc1ccc2sc3c(c2c1)Oc1nc[nH]c(=O)c1C3c1cccc(F)c1` (stereo not given), 97% (inactive); with `COc1cc(-c2nc3ccc(C)cc3[nH]2)ccc1OCc1nnc(-c2ccccc2Br)o1`, 76.6% (inactive). With `Cc1cc(N=C2NC(=O)S/C2=C\c2ccc(F)cc2)n[nH]1` the figure was 27.4% (inactive); with `CCn1c(SCC(=O)Nc2ccc(-c3nc4ccccc4[nH]3)cc2)nc2ccccc2c1=O`, -86.4% (active). In the case of `O=C(CC(=O)Nc1ccc(Oc2ncnc3scc(Nc4n[nH]c(=S)s4)c23)cc1)Nc1ccc(Br)cc1` it was 106% (inactive); in that of `Cn1cc(-c2nnc(N)nc2-c2c[nH]c3ccccc23)c2cc(Br)cnc21`, 39.7% (inactive). As for `C#C[C@]1(O)CC[C@H]2[C@@H]3CC=C4c5sc(Nc6ccc(C(F)(F)F)cn6)nc5CC[C@]4(C)[C@H]3CC[C@@]21C`, the growth is 0.62% (active). In the case of `Cn1cc(-c2nnc(N)nc2-c2c[nH]c3ccc(F)cc23)c2cc(Br)cnc21` it was 47% (inactive); in that of `Cc1ccc(COc2ccc(NC(=O)Nc3ccc(Cl)c(C(F)(F)F)c3)cc2)cc1`, 56.8% (inactive).

Turning to `O=C(CSc1nc2ccccc2c(=O)n1-c1ccc(Cl)cc1)Nc1ccc(-c2nc3ccccc3[nH]2)cc1`, the growth was 3.26% (active). In the case of `COc1ccc(C2c3sc4ccc(C)cc4c3Oc3nc[nH]c(=O)c32)cc1` (stereo not given), the growth was 106% (inactive). In the case of `COc1cc(C2CC(c3ccc(Oc4ccc(Cl)cc4)cc3)=NN2c2nc(-c3ccc(Cl)cc3)c(C#N)c(N3CCOCC3)n2)cc(OC)c1OC` (stereo not given) it was 96.5% (inactive); in that of `Cc1cc(N=C2NC(=O)/C(=C/c3cc(C(C)(C)C)c(O)c(C(C)(C)C)c3)S2)n[nH]1`, 14% (inactive). With `O=C(Nc1ccc(OCc2ccc(Cl)cc2)cc1)Nc1ccc(Cl)c(C(F)(F)F)c1` the figure was 11.2% (inactive). With `O=C1NC(=S)S/C1=C\c1cn(-c2ccccc2)nc1-c1ccc([N+](=O)[O-])cc1` the figure was 12.6% (inactive); with `Cn1cc(/C=C(/SS/C(=C/c2cn(C)c3cccc(C(=O)O)c23)C(=O)O)C(=O)O)c2c(C(=O)O)cccc21`, 110% (inactive); with `COc1ccc(C2OC[C@@]3(C)C4CC[C@]5(C)C(CC=C6C7CC(C)(C)CC[C@]7(C(=O)O)CC[C@]65C)[C@@]4(C)C[C@@H](O)[C@@H]3O2)cc1` (stereo not given in full), 56.8% (inactive). For the compound `Nc1nnc(-c2c[nH]c3ncc(Br)cc23)c(-c2c[nH]c3ccc(Br)cc23)n1`, the growth was 37.3% (inactive).

Consider `COc1ccc(Cc2nn(CC(=O)N/N=C/c3ccc(Br)cc3)c(=O)c3c(C)noc23)cc1`, for which the growth is 5.6% (active).

Regarding `CCOc1ccc(/C=N/NC(=O)Cn2nc(Cc3ccc(OC)cc3)c3onc(C)c3c2=O)cc1`, the growth was 13.1% (inactive). As to `C#CCOc1cc(N(CC)CC)ccc1C(C(=O)NC(C)(C)C)N(C(=O)C1CCc2cc(F)ccc2O1)c1ccc(F)cc1F` (stereo not given), the growth is 24.7% (inactive).

Take `CC(C)(C)c1cc(/C=C2\S/C(=N/c3ncn[nH]3)NC2=O)cc(C(C)(C)C)c1O`: the growth was 18.2% (inactive). For `COc1ccccc1-n1cc(C#N)c(N)c1C(=O)c1ccc(Cl)cc1Cl`, the growth is 48.3% (inactive). `Cn1cc(-c2nc(N)nnc2-c2c[nH]c3ccccc23)c2cc(Br)cnc21`: the growth is 19.2% (inactive).

In the case of `CCOC(=O)C1=C(N)N(c2ccc(C)cc2)C2=C(C(=O)CC(C)(C)C2)C1c1ccccc1Br` (stereo not given), the growth is 85.9% (inactive). With `COc1ccc(NCc2cn(-c3ccc(C(=O)O)cc3)nc2-c2ccc(F)cc2)cc1C(F)(F)F` the figure was 43.1% (inactive); with `Fc1ccc(/C=C/c2nc3ccccc3n3c(-c4ccc(Cl)cc4)nnc23)cc1`, 47.5% (inactive). In the case of `O=C(Nc1ccc(OCc2ccc(F)cc2)cc1)Nc1ccc(Cl)c(C(F)(F)F)c1` it was 14.6% (inactive). For `COc1ccc(Cn2cc(C#N)c(N)c2C(C)=O)c(OC)c1`, the growth is 101% (inactive). With `C#C[C@]1(O)CC[C@H]2[C@@H]3CC=C4c5sc(Nc6cc(C)cc(C)n6)nc5CC[C@]4(C)[C@H]3CC[C@@]21C` the figure was 7.43% (active). In the case of `O=C(CC(=O)Nc1ccc(Oc2ncnc3scc(Nc4n[nH]c(=S)s4)c23)cc1)Nc1ccc(Cl)cc1` it was 77.4% (inactive). With `O=C(Nc1ccc(OCC(=O)c2ccc(Cl)cc2)cc1)Nc1ccc(Cl)c(C(F)(F)F)c1` the figure was 16.8% (inactive). `COc1ccc2[nH]cc(-c3nc(N)nnc3-c3cn(C)c4ncc(Br)cc34)c2c1`: the growth was 10.2% (inactive).

Consider `O=C(CN1CCN(c2ncnc3c2cnn3-c2ccccc2)CC1)Nc1ccc(Cl)cc1`, for which the growth is -80.7% (active). In the case of `COc1cc2oc(-c3cccc(C(=O)Nc4ccc(Cl)cc4)c3)cc(=O)c2c(OCCN)c1OC` it was -92.5% (active). In the case of `O=C1S/C(=C\c2ccc([N+](=O)[O-])cc2)C(=O)N1CCN1CCCCC1` it was 103% (inactive).

Values taken from PubChem BioAssay (NCI).
